PrP UTR inh: inhibition of PrP 5' UTR reporter expression; cell-based PrP 5' UTR mRNA reporter, plate reader; 340,000 tested, 0.35% active; inhibition, % (concentration not given with the values); in the data active = inhibition above about 52%; also: 0 = median of the neutral control wells
Sa ugtP lethal: kills S. aureus RN4220 lacking UgtP; S. aureus RN4220 ugtP deletion, OD600 growth, 16 h; growth inhibition, % (no concentration beside the values); 330,000 tested, 0.54% active; AID 1259309; in the data active = growth inhibition above about 68%;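 also: plate controls were untreated wells for no effect and antibiotic for full effect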
PfHsp40 yeast: compounds rescuing yeast from Plasmodium falciparum HSP40 toxicity. S. cerevisiae expressing PfHsp40, growth rescue, ATP luminescence. growth rescue, % at 12.5 µM. 340,000 tested, 0.68% active. AID 504582; in the data active = growth rescue above about 28%, passing the limit was not always enough; inconclusive = no clear call, values can overlap the other calls;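 also: yeast W303a lacking pdr1 and pdr3 grown in galactose medium; growth measured after three days at 30 °C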
PrPC surface inh: inhibitors of human cell surface prion protein PrPC; P04156; TR-FRET read-out; inhibition, % at 13.8 µM; 370,000 tested, 0.43% active; AID 720596; in the data active = inhibition above about 24%; also: 0% = median of the test wells and 100% = reference compound wells
CCHFV vOTU inh: CCHFV vOTU protease inhibition; Pep-AMC fluorescence; inhibition, % at 11.5 µM; 370,000 tested, 0.55% active; in the data active = inhibition above about 30%; also: 0% = vehicle wells with enzyme and 100% = no enzyme wells
Sa RN4220 lethal: kills Staphylococcus aureus RN4220; AID 1259311; S. aureus RN4220 growth, OD600, 16 h; inhibition, % (no concentration beside the values); 330,000 tested, 0.33% active; in the data active = inhibition above about 85%;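 also: plate controls were untreated cells for no effect and reference antibiotic for full effect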
PrP UTR cherry: prion 5' UTR mRNA inhibition, cherry-pick retest | 1,100 tested, 48% active | shares compounds with PrP UTR inh | inhibition, % at 2.5 µM | cell-based prion protein 5' UTR reporter, plate reader; in the data active = inhibition above about 54%; inconclusive = no clear call, values can overlap the other calls
The depositor's hits bear a star; ? = inconclusive; · = not tested or not shown. Most compounds without a hit are left out; they make up all but 2.1% or so of the library.

SMILES | PrP UTR inh | Sa ugtP lethal | PfHsp40 yeast | PrPC surface inh | CCHFV vOTU inh | Sa RN4220 lethal | PrP UTR cherry
Cn1c(=O)oc2cc(S(=O)(=O)N3CCC(C(=O)N4CC=C(c5ccccc5)CC4)CC3)ccc21 | 61* | 15 | 0 | -4 | -4 | 6 | -5
Cc1cc(C2=NNC(=NC3CC3)SC2)c(C)n1-c1ccccc1 | 94* | 2 | 0 | 5 | 5 | 0 | 94*
COc1ccc(-c2csc(Nc3ccc(S(=O)(=O)Nc4cc(OC)nc(OC)n4)cc3)n2)cc1 | -17 | 20 | 1 | 3 | 29 | 5 | ·
COc1ccc(C(=O)O/N=C(\N)c2ccccn2)cc1 | 88* | · | 0 | 1 | 7 | · | 94*
CC1CN=C2N1CC(Cc1ccc(O)cc1)N2CCNC(=O)CCC1CCCCC1 (stereo not drawn) | · | 11 | · | · | · | 8 | ·
C[C@@H]1O[C@@H](O[C@@H]2C=C3CC[C@@H]4C(CC[C@]5(C)[C@@H](c6ccc(=O)oc6)CC[C@]45O)[C@@]3(C)CC2)[C@H](O)[C@H](O)[C@H]1O (stereo partly drawn) | 94* | · | -1 | -7 | 13 | · | 90*
N=c1ccn2c(n1)O[C@H]1[C@@H](CO)[C@H](O)O[C@H]12 | 52* | · | -1 | 0 | -5 | · | 38
N#Cc1c(N)n(-c2cccc(C(=O)O)c2)c2nc3ccccc3nc12 | -3 | 8 | -1 | -9 | -376 | 3 | ·
CC(C)C[C@@H](CN1CCCC1CN1C(=S)NC[C@@H]1Cc1ccccc1)N1C[C@H](Cc2ccc(O)cc2)N(CCc2ccccc2)C1=S (stereo partly drawn) | · | · | · | -13 | 15 | · | ·
C=CCOc1ccccc1C=NNC(=O)Cc1ccccc1 | · | 7 | · | · | · | 4 | ·
CCCCc1nc(NCCO)c(C#N)c2c1CCCC2 | -20 | 11 | 1 | 9 | -13 | 13 | ·
CC[C@]12C(=O)N(C)CC(C3C(=O)N(C)C(=O)C31)N2C(=O)c1ccc(F)cc1 (stereo partly drawn) | · | -3 | · | · | · | 4 | ·
CN1C(=O)C2C(C1=O)C(c1ccc(Br)cc1)N1C(=O)c3ccccc3NC(=O)C21 (stereo not drawn) | · | -13 | · | · | · | 3 | ·
COc1ccccc1NC(=O)c1oc2ccccc2c1NC(=O)c1cc(OC)c(OC)c(OC)c1 | 56* | -8 | -1 | 0 | 13 | 5 | 84*
C[C@H](CO)N1C[C@H](C)[C@@H](CN(C)S(C)(=O)=O)Oc2ccc(NS(=O)(=O)c3cn(C)cn3)cc2C1=O | 90* | 2 | -3 | -5 | -1 | 3 | 1
O=C(CN1C(=O)c2ccccc2S1(=O)=O)c1ccc2c(c1)OCCCO2 | 95* | 4 | -1 | 3 | -5 | 3 | 97*
NC(=NOCC(=O)Nc1ccccc1)c1nonc1N | · | 1 | · | · | · | 1 | ·
COC1=C(C)C(=O)C2=C(C1=O)C1C3CC4=C(C(=O)C(OC)=C(C)C4=O)C(CNC(=O)C(C)=O)N3C(C#N)C(C2)N1C (stereo not drawn) | 94* | · | 2 | 1 | 19 | · | 97*
CC1CN(C(C)CO)C(=O)c2cccc(NC(=O)C3CCCCC3)c2OC1CN(C)S(=O)(=O)c1cccs1 (stereo not drawn) | · | 10 | · | · | · | 10 | ·
CCC1=C(OC(=O)N(CC)CC)N2C(=O)OC(=NCC(=O)OC)[C@]2(Cc2ccccc2)C2C1=CCC1C(=O)N(CC(=O)OC)C(=O)C12 (stereo partly drawn) | · | 1 | · | · | · | 8 | ·
O=C(c1oc(=O)c2ccccc2c1-c1ccccc1)N1CCC(O)CC1 | 68* | 4 | 0 | 9 | -2 | 1 | -21
CCc1noc(C)c1C(=O)N(C)CC(=O)Nc1cccc(OC)c1 | 89* | 6 | 0 | 3 | 0 | 4 | -2
CCCCCCCC(=O)OCC(=O)[C@@]1(O)CCC2C3CCC4=CC(=O)CC[C@]4(C)C3C(O)C[C@@]21C (stereo partly drawn) | · | -2 | · | · | · | 4 | ·
S=c1[nH]nc(-c2cc(-c3ccccc3)n[nH]2)n1N=Cc1ccccc1 | · | -4 | · | · | · | -25 | ·
O=C(O)Cc1sc(Nc2ccccc2)nc1-c1ccc(Cl)cc1 | 57* | 0 | 2 | -7 | 20 | -4 | -1
SMILES | PrP UTR inh | Sa ugtP lethal | PfHsp40 yeast | PrPC surface inh | CCHFV vOTU inh | Sa RN4220 lethal | PrP UTR cherry
Cc1cccc(/C=N/Nc2ccc3ccccc3n2)c1 | 75* | · | 0 | 7 | 5 | · | 66*
O=C(Nc1cccc(O)c1)c1cc(-c2ccc3c(c2)OCO3)on1 | 58* | · | -2 | 8 | -4 | · | ?
Cc1cc(NC(=S)NC(=O)/C=C/c2ccc(S(=O)(=O)N3CCOCC3)cc2)ccc1Br | -10 | 6 | 0 | 2 | -3 | 4 | ·
COc1ccc(C=Nn2cnnc2SCc2ccc(OC)cc2)cc1 | · | -7 | · | · | · | 8 | ·
C=CCSc1nnc(NC(=O)CSc2nnc(C)s2)s1 | 81* | -4 | 0 | 3 | 16 | 2 | -34
CCCCNC(=O)C1c2cc(OC)c(OC)cc2C(=O)N(C)C1c1cccs1 (stereo not drawn) | 81* | -1 | -1 | 2 | -1 | 5 | -15
COC(=O)C1=CC(C(=O)OC)C2C3=C(C(=O)C24CCCCC4)C(C)n2c(=O)n(-c4ccccc4)c(=O)n2C3C1 (stereo not drawn) | · | 2 | · | · | · | 9 | ·
NC(=S)NN=Cc1nccc2ccccc12 | 79* | -11 | 94* | 23 | 17 | 1 | 71*
CC(C)C(C(=O)NCc1ccco1)N(CC1CCCO1)C(=O)CNS(=O)(=O)c1ccccc1 (stereo not drawn) | 68* | 5 | 2 | 8 | -10 | 6 | -9
O=C(Nc1ccccn1)c1cc2ccccc2o1 | 59* | -3 | 0 | -7 | -2 | 3 | 57*
O=S1(=O)CC(N2CCCCC2)C(N2CCCCC2)C1 (stereo not drawn) | 69* | 7 | -1 | 1 | -1 | 5 | -6
COc1ccc(CC2NCCC3(O)CCCCC23)cc1 (stereo not drawn) | -12 | 0 | 0 | 1 | -22 | 2 | ·
Cc1ccc(-c2n[nH]c(=S)n2/N=C/c2ccc(C)s2)cc1 | 66* | · | -2 | -2 | 9 | · | 8
O=c1[nH]c(=O)n(CCCc2ccccc2)cc1-c1ccccc1 | 63* | · | -1 | 0 | 26 | · | -15
Cn1cc(/C=N/n2cnc3scc(-c4ccc(Cl)cc4)c3c2=O)c2ccccc21 | 57* | · | 1 | 1 | 0 | · | 91*
CN(CC(Cc1cccc2ccccc12)N(CC(Cc1ccccc1)N(CCc1ccccc1)N=O)N=O)N=O (stereo not drawn) | · | 8 | · | · | · | 4 | ·
COc1ccc(CN2C=C3C(=O)C(C)(OC(=O)C4CCCC4)C(=O)C=C3C=C2c2ccsc2)cc1 (stereo not drawn) | -21 | 0 | -1 | -14 | 9 | -1 | ·
COc1ccccc1-n1c([S-])c(C(=O)Nc2ccccc2C(F)(F)F)[n+]2ccc(C(=O)NCCO)cc12 | -18 | 8 | 0 | -14 | 7 | 5 | ·
O=C(COc1c(Br)cc(Br)c2cccnc12)N1CCCCC1 | -28 | 5 | 0 | 8 | -2 | -7 | ·
Cc1ccc(-c2cc3c(nn2)-c2ccccc2C3=O)cc1 | 76* | 48 | 0 | -9 | 25 | 46 | 82*
CC(=O)CCC1C2C(O)C(C(C)C)C(OC(=O)/C=C/c3ccccc3)CC12C (stereo not drawn) | -44 | -1 | 2 | 5 | 0 | 6 | ·
COc1ccc(C2CC(=O)C=C(c3cccc(F)c3OC)C2)cc1 (stereo not drawn) | · | 0 | · | · | · | -2 | ·
CCOC1OC(C(=O)NC2CC2)=CC(c2ccc(C(F)(F)F)cc2)C1CCCO (stereo not drawn) | · | -6 | · | · | · | -3 | ·
CCOC(=O)C(=O)NN=Cc1cccc(Br)c1 | · | 3 | · | · | · | 4 | ·

Screening data deposited in PubChem BioAssay by several laboratories.
